The text below walks through data of PubChem BioAssay AID1851 (National Center for Advancing Translational Sciences (NCATS), 2009).

Where “and” joins values, the source holds several entries; their conditions need not be identical. Identical values can stand only once. The whole screen tested about 16,000 compounds, of which about 5,700 (36%) were called active. Inconclusive results (about 24%) are left out. The call rests on the fitted dose curve; in most records, active means well fitted curve in the direction sought with a large enough effect; inconclusive means small, poorly fitted or top-dose-only effect, or effect the other way; inactive means no such curve, though single readings can be large or run the other way. The list shows a part of the results. Square brackets hold non-standard residues; d marks the D form. Peptide text beside a SMILES is read from it.
On the % scale 0 is the no-effect control and ±100 the full control effect.

Cytochrome P450 1A2 (Homo sapiens), sequence (P05177 whole entry, looked up): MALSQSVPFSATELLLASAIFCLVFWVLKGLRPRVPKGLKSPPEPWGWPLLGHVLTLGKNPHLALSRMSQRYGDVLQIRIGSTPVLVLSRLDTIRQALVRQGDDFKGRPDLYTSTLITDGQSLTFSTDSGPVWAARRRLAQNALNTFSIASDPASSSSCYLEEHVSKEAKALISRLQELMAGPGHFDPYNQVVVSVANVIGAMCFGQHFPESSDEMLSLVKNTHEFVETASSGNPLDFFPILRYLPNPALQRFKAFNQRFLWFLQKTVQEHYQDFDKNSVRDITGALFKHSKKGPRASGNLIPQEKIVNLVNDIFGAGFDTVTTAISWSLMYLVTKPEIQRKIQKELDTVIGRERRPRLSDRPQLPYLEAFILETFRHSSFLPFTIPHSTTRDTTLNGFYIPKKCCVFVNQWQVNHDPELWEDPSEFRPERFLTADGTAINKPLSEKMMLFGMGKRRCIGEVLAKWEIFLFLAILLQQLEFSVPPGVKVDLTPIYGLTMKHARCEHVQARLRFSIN

This experiment concerns the target Cytochrome P450 1A2 (Homo sapiens) (UniProt P05177). Description: Cytochrome panel assay with activity outcomes. Particulars: recombinant CYP, pro-luciferin dealkylation, luminescence, p450-cyp1a2; series mostly up to 57.1 µM; activity, negative = inhibition: at the top concentration.
As to `Cc1ccc(N=Nc2c(O)c3ccccc3[nH]c2=O)c(S(=O)(=O)N(C)C)c1`, the activity, negative = inhibition is -14.6% [at 2.29 µM] (inactive).

For `Cn1nc(C(F)(F)F)c(/C=N/OCc2c(Cl)cccc2Cl)c1Cl`, the AC50 is 1.26 µM (active). In the case of `O=C1C(CCS(=O)c2ccccc2)C(=O)N(c2ccccc2)N1c1ccccc1` (stereo not given), the activity, negative = inhibition is -14.7% [at 25.6 µM] (inactive). With `COc1ccc(OC)c2[nH]c(=O)c(CCNC(=O)c3ccc(S(=O)(=O)N4CCCC4)cc3)cc12`, the “activity, negative = inhibition” value was -27.7% (inactive). Consider `O=C(CCc1ccc(S(=O)(=O)NC2CCCCC2)cc1)N(Cc1ccccc1)Cc1ccccc1`, for which the AC50 is 1.58 µM (active). As for `Cc1ccc(CSc2nc3c(c(SCC(=O)O)n2)CCCC3)cc1`, the “activity, negative = inhibition” value was -2.42% (inactive). Same read-out and setting: in the case of `O=C(c1cc(C(F)(F)F)cc(C(F)(F)F)c1)N1CCC2(CCCN(Cc3nccs3)C2)CC1` it was 9.76% (inactive). As to `Cc1cc(C)c(C#N)c(SCc2cc3c(cc2Cl)OCO3)n1`, the AC50 was 2.24 µM (active). Consider `CC(C)(C)c1ccccc1OCCN1CCCC1`, for which the AC50 was 15.8 µM (active). For `N[C@H](CO)C(=O)NCC(=O)O` (H-[dS]-Gly-OH), the activity, negative = inhibition is 3.56% [at 2.29 µM] (inactive). Still for that read-out and setting: in the case of `NC(=O)C[C@H](NC(=O)Cc1ccc(O)cc1O)C(=O)O` it was 5.5% (inactive). Regarding `O=C(NCCc1cccs1)C1CC(c2c(Cl)cccc2Cl)=NO1` (stereo not given), the AC50 was 0.501 µM (active).

For `COc1ccc(NC(=O)c2ccc(C)cc2Cl)c([N+](=O)[O-])c1`, the AC50 is 2 µM (active). Turning to `Cc1nnc(NC(=O)CSc2ncnc3c2cnn3-c2ccccc2C)s1`, the “activity, negative = inhibition” value is 1.29% (inactive).

Turning to `COc1ccc(-c2nc(N)c3ncn([C@H]4O[C@@H](CO)[C@@H](O)[C@@H]4O)c3n2)cc1`, the activity, negative = inhibition was -13% [at 2.29 µM] (inactive). As to `CCOC(=O)C(=CNc1cccc(C)c1C)C(=O)OCC`, the “activity, negative = inhibition” value is -19.1% (inactive). `COc1ccccc1CNc1nc(-c2ccccc2CN(C)C)nc2ccccc12`: the AC50 was 0.794 µM (active). As to `CCCCNc1ccc(C(=O)OCCOCCOCCOCCOCCOCCOCCOCCOCCOC)cc1`, the activity, negative = inhibition is 3.14% [at 25.6 µM] (inactive).

On to `CCOC(=O)/C(C#N)=C\c1ccc(OCC(=O)Nc2ccc(C)cc2C)c(OC)c1`, for which the “activity, negative = inhibition” value was -9.06% (inactive). With `Cc1cccc(CNc2ccnc(-c3cccc(C#N)c3)n2)c1`, the AC50 was 0.398 µM (active).

For `COc1ccc(NC(=O)N2CCC3(CC2)CCN(C(=O)c2cccn2C)CC3)cc1`, the “activity, negative = inhibition” value is -8.9% (inactive).

Consider `Nc1nc(N)c(CCCCc2ccccc2)c(N)n1`, for which the activity, negative = inhibition was -0.16% [at 2.29 µM] (inactive). Take `COc1ccc(CNc2nc(-c3cccc(NS(C)(=O)=O)c3)nc3ccccc23)c(OC)c1`: the AC50 is 15.8 µM (active).

For `COCCn1c(=O)c(-c2ccccc2)nc2cnc(Oc3ccc(OC)cc3)nc21`, the AC50 is 1.26 µM (active). For the compound `N[C@@H](CS(=O)O)C(=O)O`, the “activity, negative = inhibition” value was -13.2% (inactive). Still for that read-out and setting: in the case of `CN(C)[C@H]1C(=O)C(C(=O)NCN2CCCC2)=C(O)[C@]2(O)C(=O)C3=C(O)c4c(O)cccc4[C@](C)(O)[C@H]3C[C@H]12` it was -17.5% [at 11.4 µM] (inactive). On to `CC(C)C(=O)c1c(C(C)C)nn2ccccc12`, for which the half-maximal activity concentration (AC50) is 0.631 µM (active).

With `O=C(c1cc(C(F)(F)F)cc(C(F)(F)F)c1)N1CCC2(CCN(Cc3nccs3)CC2)CC1`, the “activity, negative = inhibition” value is -7.63% (inactive).

`COC(=O)CN1C(=O)S/C(=C/c2ccc(N3CCCCC3)o2)C1=O`: the AC50 is 0.891 µM (active).

Take `CC(C)Oc1ccc(C2CC(=O)NC3=C2C(=O)CCC3)cc1` (stereo not given): the “activity, negative = inhibition” value is -14.5% (inactive). Same read-out and setting: as for `CS(=O)(=O)Nc1ccc(C(=O)N2CCN(c3ccccc3)CC2)cc1`, the figure is -6.89% (inactive). Take `O=C(OCCN1CCCCC1)c1c[nH]c2ccccc12`: the AC50 is 12.6 µM (active) and 15.8 µM (active). Regarding `COc1cccc(N=c2oc3c(C)ncc(CO)c3cc2C(N)=O)c1`, the concentration at half-maximal activity (AC50) is 4.47 µM (active).

On to `O=C(N/N=C/c1ccccn1)c1ccc(Br)o1`, for which the AC50 was 6.31 µM (active). For the compound `Cc1sc(NC(=O)C2CCCCC2)c(C#N)c1-c1ccccc1`, the concentration at half-maximal activity (AC50) was 5.01 µM (active). In the case of `CN1CCN(/C=N/C2=C(C#N)C(c3ccccc3)C3=C(CC(C)(C)CC3=O)O2)CC1` (stereo not given), the “activity, negative = inhibition” value is -16.3% (inactive). Same read-out and setting: as for `CCCNC(=O)OC[C@@H]1O[C@H](CCO/N=C\[C@@H](C)[C@H](OCc2ccccc2)C(C)C)C=C[C@@H]1Oc1ccc(OC)cc1`, the figure is -5.94% [at 11.4 µM] (inactive); as for `O=C(CCCN1CC=C(n2c(=O)[nH]c3ccccc32)CC1)c1ccc(F)cc1`, -11% [at 25.6 µM] (inactive).

For the compound `COCC(=O)N1CCC2(CC1)CCN(c1ncccn1)CC2`, the “activity, negative = inhibition” value was 1.86% (inactive). With `O=C(N/N=C/c1ccc(O)cc1)c1ccc(COc2cc(Cl)ccc2Cl)o1`, the AC50 was 4.47 µM (active). In the case of `CCc1ccc(C(C(=O)NCc2ccc(OC)cc2)N(CCOC)C(=O)Cc2cccs2)cc1` (stereo not given), the “activity, negative = inhibition” value is -19.9% (inactive). Consider `Cc1ccc(=O)n(-c2ccccc2)c1`, for which the AC50 was 31.6 µM (active). Take `O=C1[C@H]2[C@H]3[C@H](O)[C@H](O)C/C(=N/OC[C@@H](O)COCc4ccco4)[C@H]3CC[C@@H]2C(=O)N1Cc1ccccc1`: the activity, negative = inhibition was -10.7% [at 11.4 µM] (inactive). Consider `Cc1ccc(S(=O)(=O)N2CCOCC2)cc1NC(=O)COC(=O)CCC(=O)c1cccs1`, for which the “activity, negative = inhibition” value was -17.9% (inactive). In the case of `Clc1cnccn1`, the activity, negative = inhibition is -1.25% [at 25.6 µM] (inactive). With `Clc1ccc(CSCCc2ccncc2)cc1Cl`, the AC50 was 0.316 µM (active). With `O=C(c1sc2ccccc2c1Cl)N(Cc1ccccc1)C1CCS(=O)(=O)C1` (stereo not given), the “activity, negative = inhibition” value is -12.4% (inactive). Regarding `N/C(=N\OC(=O)c1cc(-c2ccccc2)nc2ccccc12)c1ccc(Cl)cc1`, the AC50 was 11.2 µM (active). On to `CSc1nc2c(c(C(F)(F)F)n1)CC(C)CC2` (stereo not given), for which the concentration at half-maximal activity (AC50) is 25.1 µM (active). Regarding `Cc1c(N2CCCC2)cc2c(c1NC(=O)c1ccccc1Cl)C(C)(C)CC2(C)C`, the activity, negative = inhibition was -13.1% [at 2.29 µM] (inactive). `CC(=O)C1=C(O)C=C(c2ccco2)CC1c1ccco1` (stereo not given): the AC50 was 5.01 µM (active). As for `O=S(=O)(O)CCCc1cccc2ccccc12`, the activity, negative = inhibition is -16.7% [at 2.29 µM] (inactive). Turning to `O=C(O)CC(c1ccccc1)n1cnnn1` (stereo not given), the “activity, negative = inhibition” value is 6.77% (inactive). For `CN(C)c1ncc2nc(-c3cccc(C#N)c3)c(=O)n(CCC#N)c2n1`, the “activity, negative = inhibition” value is -20.2% (inactive).

In the case of `Cc1ccc(/C=C2\SC(=S)N(CCCC(=O)Nc3ccccn3)C2=O)cc1`, the AC50 is 10 µM (active). Regarding `O=C(NN=C1c2ccccc2-c2ccccc21)c1ccccn1`, the AC50 was 0.501 µM (active). As to `O=C(CCNc1cccc(Cl)c1)c1cccs1`, the AC50 was 10 µM (active). As to `Cc1oc(C(C)(C)C)cc1C(=O)Nc1cccc(/C=C/C(=O)O)c1`, the “activity, negative = inhibition” value was -11.6% (inactive). As for `Nc1nc(N)c2nn(-c3ccc(C(=O)O)cc3)nc2n1`, the “activity, negative = inhibition” value is -13.4% [at 2.29 µM] (inactive).

On to `O=C(/C=C/c1cccc(Cl)c1)Nc1ccncc1`, for which the AC50 was 2 µM (active).

In general, AC50 refers to the concentration giving half of the maximal activity seen.
